Measurements: PubChem BioAssay (NCATS)
Records with an inconclusive call do not appear. Calls of active or inactive are those of the source. Calls come from the whole dose curve; as a rule, active = well fitted curve in the direction sought with a large enough effect; inconclusive = small, poorly fitted or top-dose-only effect, or another doubt; inactive = no such curve, though single readings can be large; an effect the other way counts as inactive or inconclusive.

Legend:
[1] = Quantitative highthroughput screen to assess conditional lethalithy of NOMO1 cells grown in RPMI1640 with untreated serum (RPMI+s) (AID 1963876); note: nearly all actives have a fitted effect of over 35% in size; note: potency is the fitted concentration of half-maximal effect;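 for viability: 100% = DMSO wells and 0% = empty wells without cells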
Procedure, shortened: (§1)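 Each medium arm—HPLM with 10% dialyzed FBS, or RPMI1640 with 5 mM glucose and 10% untreated or dialyzed FBS—was screened against an 11-point, 3-fold compound titration for 48 h at 37 °C, with CellTiter-Glo luminescence as endpoint.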

[2] = Quantitative highthroughput screen to assess conditional lethalithy of NOMO1 cells grown in RPMI1640 with dialyzed fetal bovine serum (RPMI+ds) (AID 1963877); note: nearly all actives have a fitted effect of over 30% in size; note: potency is the fitted concentration of half-maximal effect;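 for viability: series mostly up to about 46 µM; 100% = DMSO control wells and 0% = empty wells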
Procedure, shortened: as §1

[3] = Quantitative highthroughput screen to assess conditional lethalithy of NOMO1 cells grown in Human Plasma-Like Medium with dialyzed fetal bovine serum (HPLM+ds) (AID 1963878); note: nearly all actives have a fitted effect of over 35% in size; note: potency is the fitted concentration of half-maximal effect;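 for viability: 100% = DMSO wells and 0% = empty wells on each plate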
Procedure, shortened: as §1

[4] = Quantitative highthroughput screen to assess conditional lethalithy of P12 Ichikawa cells grown in Human Plasma-Like Medium with dialyzed fetal bovine serum (HPLM+ds) (AID 1963879); conditions: Potency: viability; note: nearly all actives have a fitted effect of over 35% in size; note: potency is the fitted concentration of half-maximal effect; for viability: series mostly up to about 46 µM
Procedure, shortened: as §1

[5] = Quantitative highthroughput screen to assess conditional lethalithy of P12 Ichikawa cells grown in RPMI1640 with dialyzed fetal bovine serum (RPMI+ds) (AID 1963880); conditions: Potency: P12-Ichikawa viability; note: nearly all actives have a fitted effect of over 35% in size; note: potency is the fitted concentration of half-maximal effect;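 for viability: 100% = DMSO wells and 0% = empty wells on each plate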
Procedure, shortened: as §1

[6] = Quantitative highthroughput screen to assess conditional lethalithy of P12 Ichikawa cells grown in RPMI1640 with untreated serum (RPMI+s) (AID 1963881); conditions: Potency: viability; note: nearly all actives have a fitted effect of over 35% in size; note: potency is the fitted concentration of half-maximal effect;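 for viability: series mostly up to about 46 µM; 100% = DMSO wells and 0% = empty wells without cells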
Procedure, shortened: as §1

[7] = Quantitative highthroughput screen to assess conditional lethalithy of SEM cells grown in RPMI1640 with unreated serum (RPMI+s) (AID 1963883); note: nearly all actives have a fitted effect of over 35% in size; note: potency is the fitted concentration of half-maximal effect;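 for viability: 100% = DMSO wells and 0% = empty wells without cells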
Procedure, shortened: as §1

[8] = Cellular viability qHTS for adrenocortical cancer (ACC) cell line SW-13 (AID 1963989); conditions: SW-13 ACC cells viability, CellTiter-Glo, 48 h; activity (max response): active compounds read low;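 note: cells grown in serum-free medium with ITS supplement; % is set by controls: 0 for no effect and ±100 for the full control effect; nearly all actives have a fitted effect of over 65% in size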
Procedure, shortened: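 48 h treatment, SW-13 in ITS/DMEM serum-free; doses up to 46 uM; readout CellTiter-Glo luminescence; curve fit four-parameter logistic.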

[9] = Quantitative highthroughput screen to assess conditional lethalithy of SEM cells grown in Human Plasma-Like Medium with dialyzed fetal bovine serum (HPLM+ds) (AID 1963882)
Procedure, shortened: as §1

[10] = Quantitative highthroughput screen to assess conditional lethalithy of SEM cells grown in RPMI1640 with dialyzed fetal bovine serum (RPMI+ds) (AID 1963884); note: nearly all actives have a fitted effect of over 35% in size; note: potency is the fitted concentration of half-maximal effect;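 for viability: series mostly up to about 46 µM; 100% = DMSO control wells and 0% = empty wells without cells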
Procedure, shortened: as §1

[11] = Cellular viability qHTS for adrenocortical cancer (ACC) cell line NCI-H295R (AID 1963990);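 note: 0% = DMSO only wells and -100% = full killing with cytotoxic reference compound; nearly all actives have a fitted effect of over 60% in size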
Procedure, shortened: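 Compound titrations (up to 46 uM final) are applied to NCI-H295R cultures for 48 h at 37C. Viable cell number is estimated by CellTiter-Glo signal, normalised to DMSO and doxorubicin controls.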

Cn1cc(-c2ccc3ncc(Cc4ccc5ncccc5c4)n3n2)cn1
inactive: Potency [1] | Potency [2] | Potency [3] | Potency [4] | Potency [5] | Potency [6] | activity (max response) [8] 2.95%
active: Potency [7] 9350 nM

O=C(O)[C@H](CC(=O)N1C[C@@H]2CCCC[C@H]2C1)Cc1ccccc1
inactive: Potency [1] | Potency [2] | Potency [3] | Potency [4] | Potency [5] | Potency [6] | Potency [9] | Potency [10]

C[C@@H]1[C@H](C)CC[C@]2(C(=O)O)CC[C@]3(C)C(=CC[C@@H]4[C@@]5(C)CC[C@H](O)C(C)(C)[C@H]5CC[C@]43C)[C@@H]12
inactive: Potency [1] | Potency [2] | Potency [3] | Potency [4] | Potency [5] | Potency [6] | Potency [9] | Potency [10]

C[C@]12CCC3=C4CCC(=O)C=C4CC[C@@H]3[C@H]1CC[C@@]2(O)CC#N
inactive: Potency [1] | Potency [2] | Potency [3] | Potency [4] | Potency [5] | Potency [6] | Potency [9] | Potency [10]

COc1cc(Cl)cn2c(-c3cccc(NC4CNC4)n3)cnc12
inactive: Potency [1] | Potency [2] | Potency [3] | Potency [4] | Potency [5] | Potency [6] | Potency [7] | Potency [10]

O=C(O)[C@H](Cc1c[nH]c2ccccc12)N1C(=O)c2ccccc2C1=O
inactive: Potency [1] | Potency [2] | Potency [3] | Potency [4] | Potency [5] | Potency [6] | Potency [9] | activity (max response) [8] -15.6% | Potency [11]

NC(=O)c1ccc(I)c([N+](=O)[O-])c1
inactive: Potency [1] | Potency [2] | Potency [3] | Potency [4] | Potency [5] | Potency [6] | Potency [9] | Potency [7] | activity (max response) [8] 11.3% | Potency [11]

CC1=C(CC(=O)O)c2cc(F)ccc2C1=Cc1ccc(S(C)=O)cc1 (stereo not drawn)
inactive: Potency [1] | Potency [2] | Potency [3] | Potency [4] | Potency [5] | Potency [6] | Potency [9] | Potency [7] | Potency [11]

c1ccc(CNc2nc(N3CCOc4ccccc43)nc3c2CCCC3)cc1
inactive: Potency [1] | Potency [2] | Potency [3] | Potency [4] | Potency [5] | Potency [6] | Potency [9] | Potency [10]

C[C@]12CC[C@@H]3c4ccc(O)cc4C[C@@H](CCCCCCCCCS(=O)CCCC(F)(F)C(F)(F)F)[C@H]3[C@H]1CC[C@H]2O (stereo partly drawn)
inactive: Potency [1] | Potency [2] | Potency [3] | Potency [4] | Potency [5] | Potency [6] | Potency [9] | Potency [7] | activity (max response) [8] -14.8% | Potency [11]

O=C(C=CC=Cc1ccc2c(c1)OCO2)N1CCCCC1
inactive: Potency [1] | Potency [2] | Potency [3] | Potency [4] | Potency [5] | Potency [6] | Potency [9] | Potency [10]

CN[C@@H]1C[C@H]2O[C@@](C)([C@H]1OC)n1c3ccccc3c3c4c(c5c6ccccc6n2c5c31)C(=O)N[C@H]4O
active: Potency [1] 833 nM | Potency [2] 1050 nM | Potency [3] 590 nM | Potency [4] 743 nM | Potency [5] 590 nM | Potency [6] 418 nM | Potency [7] 332 nM | Potency [10] 526 nM

Cc1c(OCC(F)(F)F)ccnc1CS(=O)c1nc2ccccc2[nH]1 (stereo not drawn)
inactive: Potency [1] | Potency [2] | Potency [3] | Potency [4] | Potency [5] | Potency [6] | Potency [9] | Potency [7] | Potency [10] | Potency [11]

C[C@H]1C[C@H]2[C@@H]3CCC4=CC(=O)C=C[C@]4(C)[C@@H]3C(=O)C[C@]2(C)[C@@]1(O)C(=O)CO
inactive: Potency [1] | Potency [2] | Potency [3] | Potency [4] | Potency [5] | Potency [6]
active: Potency [7] 20900 nM | Potency [10] 23500 nM

Nc1ccn(C[C@@H](CO)OCP(=O)(O)O)c(=O)n1
inactive: Potency [1] | Potency [2] | Potency [3] | Potency [4] | Potency [5] | Potency [6] | Potency [9] | Potency [10] | activity (max response) [8] -11.5% | activity change, negative = viability loss [11] 1.71% [at 9.17 µM]

COC(=O)C[C@](O)(CCCC(C)(C)O)C(=O)O[C@@H]1C(OC)=C[C@]23CCCN2CCc2cc4c(cc2[C@H]13)OCO4
inactive: Potency [1] | Potency [2] | Potency [3] | Potency [4] | Potency [5] | Potency [6] | Potency [9] | Potency [7] | activity (max response) [8] -15.2% | Potency [11]

O=[N+]([O-])c1cn2c(n1)OC[C@@H](OCc1ccc(OC(F)(F)F)cc1)C2
inactive: Potency [1] | Potency [2] | Potency [3] | Potency [4] | Potency [5] | Potency [6] | Potency [9] | Potency [7] | Potency [10] | Potency [11]

Cc1c(Cn2c(C)nc3c(C(=O)O)cc(N4CCOCC4)cc32)cccc1C(F)(F)F
inactive: Potency [1] | Potency [2] | Potency [4] | Potency [5] | Potency [6] | Potency [7] | Potency [10] | activity (max response) [8] 6.79% | Potency [11]
active: Potency [3] 26400 nM

O=C1c2c(O)cccc2[C@@H]([C@@H]2O[C@H](CO)[C@@H](O)[C@H](O)[C@H]2O)c2cc(CO)cc(O)c21
inactive: Potency [1] | Potency [2] | Potency [3] | Potency [4] | Potency [5] | Potency [6] | Potency [7] | Potency [10]

CS(=O)(=O)c1ccc(C(=O)Nc2ccc(Cl)c(-c3ccccn3)c2)c(Cl)c1
inactive: Potency [1] | Potency [2] | Potency [3] | Potency [4] | Potency [5] | Potency [6] | Potency [9] | Potency [10] | activity (max response) [8] -0.792% | Potency [11]
